BoNT A protease – blocks Botulinum neurotoxin A light chain protease | multiplex microsphere protease substrate cleavage, flow cytometry | inhibition, % at 10 µM | actives 0.17% (n = 360,000)
Autofluor counter – flagged as autofluorescent in microsphere protease counterscreen; compound autofluorescence counterscreen, microsphere flow cytometry; active compounds read high; actives 3.1% (n = 360,000); fluorescence intensity (concentration not given with the values); in the data active = fluorescence intensity above about 16000; inconclusive = no clear call, values can overlap the other calls
BoNT-F LC inh – inhibitors of Botulinum neurotoxin F light chain protease | actives 0.22% (n = 360,000) | Multiplex microsphere protease cleavage assay, flow cytometry | AID 588497 | inhibition, % at 10 µM; in the data active = inhibition above about 35%, passing the limit was not always enough; inconclusive = no clear call, values can overlap the other calls
Anthrax LF inh2 – blocks Bacillus anthracis lethal factor protease. P15917. multiplex microsphere protease cleavage assay, LF. inhibition, % at 10 µM. actives 0.12% (n = 360,000)
Target sequence (P15917 whole entry, looked up): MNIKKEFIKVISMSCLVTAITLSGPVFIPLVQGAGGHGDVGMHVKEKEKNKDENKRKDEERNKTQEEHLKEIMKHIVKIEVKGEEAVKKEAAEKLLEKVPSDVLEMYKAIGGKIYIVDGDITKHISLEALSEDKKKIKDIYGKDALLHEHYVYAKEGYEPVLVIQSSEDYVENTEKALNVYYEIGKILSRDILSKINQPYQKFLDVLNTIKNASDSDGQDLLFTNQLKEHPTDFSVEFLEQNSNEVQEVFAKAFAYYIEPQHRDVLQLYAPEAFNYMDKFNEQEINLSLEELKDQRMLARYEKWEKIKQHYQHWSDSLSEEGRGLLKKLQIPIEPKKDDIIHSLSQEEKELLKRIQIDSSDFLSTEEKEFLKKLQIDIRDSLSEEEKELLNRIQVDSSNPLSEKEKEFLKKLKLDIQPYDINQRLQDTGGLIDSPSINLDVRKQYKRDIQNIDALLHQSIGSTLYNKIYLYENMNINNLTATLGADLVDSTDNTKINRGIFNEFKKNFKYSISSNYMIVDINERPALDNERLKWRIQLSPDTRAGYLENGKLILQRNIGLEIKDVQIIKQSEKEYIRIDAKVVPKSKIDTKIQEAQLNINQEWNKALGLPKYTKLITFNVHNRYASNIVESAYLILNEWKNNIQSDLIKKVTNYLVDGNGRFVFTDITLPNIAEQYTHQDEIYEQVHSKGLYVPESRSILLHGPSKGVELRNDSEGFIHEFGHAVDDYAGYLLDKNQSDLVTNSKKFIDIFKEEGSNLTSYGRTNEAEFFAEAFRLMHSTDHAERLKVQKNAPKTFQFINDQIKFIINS
Hits are given with their value; – = inactive; ? = inconclusive. Sampled rows, rich in hits. Any-hit rate of the full collection: about 3.5%. Cut-off read from the data, not from the text of the source, unless noted: active = inhibition above about 30%; inconclusive = no clear call, values can overlap the other calls; inactive = below that.

SMILES | BoNT A protease | Autofluor counter | BoNT-F LC inh | Anthrax LF inh2
Cc1ccc(C(=O)Nc2ccccc2OC(F)F)cc1 | ? | 23774 | – | –
O=C1NC[C@H](CCCCN2CCN(CCc3ccc(O)cc3)C(=O)C2=O)N(CCC2CCCCC2)C1=O | – | – | – | –
CC(C)COc1ccc(-c2nnc(-c3ccco3)o2)cc1 | – | 17184 | – | –
CS(=O)(=O)n1c2ccccc2c(=O)n1-c1ccccc1CCl | – | – | – | –
O=C1OCc2cc(NC(=O)C3CCCCC3)ccc21 | ? | 20191 | – | –
Cc1ccnc(-n2c(C)nc3ccccc3c2=O)c1 | – | – | – | –
O=c1nc2s/c(=C\c3ccco3)c(=O)n2nc1Cc1ccc(F)cc1 | – | 25032 | – | –
O=[N+]([O-])c1cccnc1N1CCOCC1 | ? | 19529 | – | –
Nc1ccc(C#Cc2ccccc2)cc1 | ? | 20219 | – | –
Cc1ccc(CNn2cnnc2SCc2ccc(F)cc2)cc1 | – | 22609 | – | –
O=C(NC1CCCCC1)OC1CC2CC1[C@H]1CCCCN1C2=O (some centres undefined) | – | – | – | –
CCn1nc(C)c(C(=O)Nc2cc(Oc3cc(C)cc(C)c3)cc([N+](=O)[O-])c2)c1C | ? | 22749 | – | –
CC(C)C(=O)Nc1ccc(NC(=S)NC(=O)c2ccc([N+](=O)[O-])cc2)cc1 | – | 23025 | – | –
CCOC(=O)c1oc2ccccc2c1NC(=O)c1ccc(S(=O)(=O)N2CCCC2)cc1 | – | 20008 | – | –
O=C(NCc1ccco1)c1ccccc1NS(=O)(=O)c1cccs1 | – | 19002 | – | –
CC1(Oc2ccc(CC#N)cc2)CCN(Cc2ccc(-n3ccnc3)cc2)C1 (centres undefined) | – | – | – | –
COc1cc(-c2noc(CCCC(=O)NCc3ccco3)n2)cc(OC)c1OC | – | 21043 | – | –
CC(C)C(=O)N1CCC1(C)C(=O)Nc1nc2ccccc2[nH]1 (centres undefined) | – | – | – | –
Cc1ccc(-c2cc(C(=O)NCc3ccco3)no2)cc1 | ? | – | – | –
O=C(CN1CCc2ccccc2C1)NCc1ccco1 | – | 19256 | – | –
COCCCNC(=S)NNC(=S)Nc1ccc(F)cc1F | ? | 21111 | – | –
O=c1[nH][nH]c2c1[C@H](c1ccc(F)cc1)O[C@H](CCC(F)(F)F)C2 | – | – | – | –
CCOc1ccc(NC(=O)C2CCCN(S(=O)(=O)c3ccc4c(c3)C(C)(C)C(=O)N4C)C2)cc1 (centres undefined) | – | – | – | –
CN(C)CC(=O)Nc1cc(C(F)(F)F)ccc1Cl | – | ? | – | –
Nn1c(SCC(=O)Nc2ccc3c(c2)OCO3)nnc1-c1ccccc1 | 45 | – | 57 | –
SMILES | BoNT A protease | Autofluor counter | BoNT-F LC inh | Anthrax LF inh2
Cc1ccc2ccccc2c1C(O)c1ncc(-c2ccccc2F)[nH]1 (centres undefined) | – | – | – | –
CC(=O)C1CCC2C3CC=C4CC(SC(=N)N)CCC4(C)C3CCC12C (centres undefined) | – | – | – | –
Clc1nc(-c2ccccc2)cc(-c2ccc(Br)cc2)n1 | – | 23930 | – | –
Cc1cc(N2CCN(c3cccc(C(F)(F)F)c3)CC2)n2ncnc2n1 | – | – | – | –
Cc1ccc(C(C)NC(=O)c2c(C)noc2C)cc1C (centres undefined) | – | 24941 | – | –
O=C1CCCC2=C1C(c1cccs1)Nc1ccc3ncccc3c12 (centres undefined) | ? | 23605 | – | –
Cc1cc(C(=O)Nc2sc(C)c(C)c2C#N)c(C)o1 | ? | 16457 | – | –
COc1ccccc1[C@@]1(C)ON(c2ccccc2C(F)(F)F)C1=O | – | – | – | –
O=C(Nc1ccccc1OC(F)F)c1ccccc1 | – | – | – | –
O=S(=O)(NCC1CCCO1)c1ccccc1F (centres undefined) | – | – | – | –
COCc1nnc(NC(=O)CSc2ccc(C)cc2)s1 | – | – | – | –
O=C(N/N=C/c1cccs1)C1CC(=O)N(c2ccccc2)C1 (centres undefined) | – | 20162 | – | –
COC(=O)c1nn(-c2ccc(OC)cc2)c(=O)cc1Oc1ccccc1 | – | 21753 | – | –
Cn1cc(-c2csc(C(O)c3ccc(F)cc3)n2)cn1 (centres undefined) | – | – | – | –
CCCCN1CC(C(=O)NCc2ccc(C)cc2)CC1=O (centres undefined) | – | 18906 | – | –
O=C(O)c1cccc(COc2ccccc2Cl)c1 | – | 22141 | – | –
Cc1c(NC(=O)CSc2nnc(-c3ccccc3F)o2)c(=O)n(-c2ccccc2)n1C | – | – | – | –
CCC(NS(=O)(=O)c1ccc(C)cc1)C(=O)O (centres undefined) | – | 21879 | – | –
O=S1(=O)CC/C(=N\O)c2ccccc21 | ? | 23882 | – | –
CCC(Sc1nc2ccccc2s1)C(=O)Nc1nnc(C)s1 (centres undefined) | – | 22870 | – | –
CCOc1ccccc1-n1c(SCC(=O)N2CCCC2)nnc1-c1ccc(O)cc1 | – | – | – | –
CC(C)OC(=O)CSc1nnc2n1C(C)(C)Cc1ccccc1-2 | – | 16487 | – | –
CCOC(=O)c1ccc(NC(=O)C(CC)(CC)C(=O)OCC)cc1 | – | 18219 | – | –
COc1ccc(-c2n[nH]c(C)c2-c2cscn2)c(O)c1 | – | – | – | –
CSc1cnn(-c2ccccc2)c(=O)c1SC | – | 16177 | – | –
SMILES | BoNT A protease | Autofluor counter | BoNT-F LC inh | Anthrax LF inh2
CCc1ccc(NC(=O)C(=O)NCC2CCCN2S(=O)(=O)c2ccccc2)cc1 (centres undefined) | – | – | – | –
CCN(CC)c1ccc2cc(-c3nc(-c4cc5ccccc5oc4=O)cs3)c(=O)oc2c1 | 87.2 | – | – | 46.6
COCCNC(=O)C1CCCN(Cc2ccc(C#N)cc2)CC1 (centres undefined) | – | – | – | –
O=C(COc1ccc(Cl)cc1Cl)N(C1CCCCC1)C1CCS(=O)(=O)C1 (centres undefined) | – | – | – | –
CCC(C)NC(=O)c1ccc(COc2ccccc2Cl)cc1 (centres undefined) | – | 21804 | – | –
CCCCCCOc1ccc(CN2CCN(C)CC2)cc1 | ? | 24568 | – | –
CCOC(=O)N1CCN(C(=O)c2ccc(CS(=O)c3cccc(C)c3)o2)CC1 (centres undefined) | – | – | – | –
Cc1nc(C(F)(F)F)ccc1C(=O)N1CCC1(C)C(=O)NS(=O)(=O)c1cccc(C#N)c1 (centres undefined) | – | – | – | –
Cc1cccc(NC(=O)N2CCC(c3nc4ccccc4o3)CC2)c1 | – | – | – | –
Cc1cc2nc(NC(=O)C3(C)CCCN(C(C)C)C3)[nH]c2cc1C (centres undefined) | – | – | – | –
O=C(Nc1ccc(Cl)cc1)N1CCSc2ccccc21 | – | 23243 | – | –
O=C(O)c1cccc(Cn2c(Cl)c(/C=N/NC(=O)c3ccco3)sc2=O)c1 | – | – | – | –
CCn1nnnc1-c1ccc(OC)c(S(=O)(=O)NCCc2ccccc2)c1 | ? | 19509 | – | –
COc1ccc(CN2CCN(C(=O)c3cc(OC)c(OC)c(OC)c3)CC2)cc1OC | ? | 22314 | – | –
COc1cccc(C(=O)Nc2c(C(N)=O)oc3ccccc23)c1 | – | – | – | –
